The panel holds about 79,000 compounds, 15% with a hit somewhere; the sample as a whole holds those more often. A number with no mark means an inactive call. Activity calls are given as the source filed them. No stated cut-off is given here; in the data, active means growth inhibition above about 70%; inactive means the rest.

The experiment in a line: NCI Yeast Anticancer Drug Screen. Data for the mlh1 strain (AID 171).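 Further: 0% = growth of vehicle-treated control cultures of the same strain.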 Particulars: S. cerevisiae mlh1 strain growth inhibition, hits give high values. As to the method:
Growth inhibition of yeast strains with defined genetic alterations is measured as a screen for potential anti-cancer activity. Selected strains with alterations in DNA damage repair or cell cycle control were exposed to compounds and growth inhibition was measured relative to vehicle treated controls. The strain used in this assay is mlh1

Take `CCc1ncnc2cc(OCC3CO3)c(OC)cc12` (stereo not given): the growth inhibition was -4% (at 1.2 µM); -6% (at 3.7 µM); 9% (at 11.0 µM); 14% (at 33.0 µM); 61% (at 100.0 µM).

For `COc1ccc(O)c(/C=N\Nc2ccccc2)c1`, the growth inhibition was -13% (at 1.2 µM); -8% (at 3.7 µM); -7% (at 11.0 µM); -2% (at 33.0 µM); 74% (active) (at 100.0 µM).

With `CCc1ccc(NS(=O)(=O)c2ccccc2)c([N+](=O)[O-])c1`, the growth inhibition reads like this: (at 1.2 µM) 0%; (at 3.7 µM) 3%; (at 11.0 µM) 7%; (at 33.0 µM) 31%; (at 100.0 µM) 71% (active).

For the compound `O=C1C=CC(=O)c2c(O)c(Nc3ccc(OC(F)(F)F)cc3)c(Cl)c(O)c21`, the growth inhibition is, setting by setting: (at 1.2 µM) 0%; (at 3.7 µM) 6%; (at 11.0 µM) 13%; (at 33.0 µM) 37%; (at 100.0 µM) 87% (active).

For `Nc1ncncc1C(C1=C(O)COC1=O)C1=C(O)COC1=O`, the growth inhibition reads like this: (at 1.2 µM) 4%; (at 3.7 µM) 1%; (at 11.0 µM) 3%; (at 33.0 µM) 3%; (at 100.0 µM) 0%.

Consider `C[CH2][Sn]([CH2]C)([O]C(=O)C(OC(C)=O)c1ccccc1)[O]C(=O)C(OC(C)=O)c1ccccc1` (stereo not given), for which the growth inhibition is 1% (at 1.2 µM); 0% (at 3.7 µM); 4% (at 11.0 µM); 47% (at 33.0 µM); 93% (active) (at 100.0 µM).

Regarding `O=C1CSc2cc([N+](=O)[O-])ccc2N1`, the growth inhibition was 18% (at 1.2 µM); 5% (at 3.7 µM); 6% (at 11.0 µM); 0% (at 33.0 µM); -22% (at 100.0 µM).

Take `O=C1Nc2ccc(Cl)c(I)c2C1=O`: the growth inhibition (at 1.2 µM) is 31%; the growth inhibition (at 3.7 µM) was 29%; the growth inhibition (at 11.0 µM) was 27%; the growth inhibition (at 33.0 µM) was 36%; the growth inhibition (at 100.0 µM) was 83% (active).

The values are drawn from PubChem BioAssay (NCI).
